An excerpt weighted towards active compounds, which were near 2.6% of everything screened.
PKA-R1A activ = activators of PKA-R1A holoenzyme, primary screen, biochemical, fluorescence polarization, Cy5-IP20, bovine R1A, mouse PKAc; cAMP-dependent protein kinase type I-alpha regulatory subunit (Bos taurus) + …; PKA-R1A dissociation; scaled: DMSO 0%, 113 µM cGMP 100%; activation, % at 11.4 µM; 340,000 compounds, 0.083% hits; AID 504707, 2011;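 active = percent activation above the mean of all tested compounds plus 3 SD, cut at about 19% in these data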;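 also: higher means more PKAc released from R1A so a rise in polarization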
PAFAH1B2 inh = PAFAH1B2 enzyme inhibitors, primary screen, biochemical, fluorescence polarization, human. Platelet-activating factor acetylhydrolase IB subunit alpha2 (Homo sapiens), P68402. recombinant PAFAH1B2, FP-rhodamine activity probe. inhibition, % at 3.39 µM. 340,000 compounds, 1.2% hits;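 active = inhibition above the mean of all tested compounds plus 3 SD, cut at about 24% in these data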;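 also: 0% = enzyme with DMSO and 100% = wells lacking PAFAH1B2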
Target sequence (P68402 whole entry, looked up): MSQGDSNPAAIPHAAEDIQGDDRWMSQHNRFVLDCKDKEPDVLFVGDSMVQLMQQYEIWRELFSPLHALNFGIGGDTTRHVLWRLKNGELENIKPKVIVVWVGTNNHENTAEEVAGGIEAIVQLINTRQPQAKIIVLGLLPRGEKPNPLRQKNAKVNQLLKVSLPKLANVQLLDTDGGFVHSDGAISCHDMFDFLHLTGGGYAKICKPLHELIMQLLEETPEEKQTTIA
PKA-R2B activ = activators of PKA-R2B holoenzyme, primary screen, biochemical, fluorescence polarization, Cy5-IP20, human. cAMP-dependent protein kinase catalytic subunit beta (Homo sapiens) + cAMP-dependent …. PKA-R2B holoenzyme dissociation; R2B truncated from residue 108, S112A mutant; 0% DMSO only, 100% 113 µM cGMP. activation, % at 11.4 µM. 340,000 compounds, 0.079% hits;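 active = activation above a cutoff set at the mean over all compounds plus 3 SD, cut at about 18% in these data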;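 also: higher means more holoenzyme dissociation and a rise in polarization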
PAFAH2 inh = PAFAH2 enzyme inhibitors, primary screen, biochemical, fluorescence polarization, human. recombinant PAFAH2, FP-rhodamine activity probe. inhibition, % at 3.39 µM. 340,000 compounds, 0.99% hits;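 active = inhibition above the mean over all tested compounds plus 3 SD, cut at about 30% in these data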;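 also: inhibitors block probe labeling of enzyme so polarization drops; 0% = enzyme with DMSO and 100% = wells lacking PAFAH2 protein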
pPAFAH inh = pPAFAH enzyme inhibitors, primary screen, biochemical, fluorescence polarization, human | 330,000 compounds, 1.5% hits | AID 463082, 2010 | recombinant pPAFAH, FP-rhodamine probe fluorescence polarization | Platelet-activating factor acetylhydrolase (Homo sapiens), Q13093 | inhibition, % at 3.39 µM;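 active = inhibition above the mean inhibition across the screen plus 3 SD, cut at about 25% in these data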;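 also: inhibitors block binding of the rhodamine activity-based probe so polarization drops; 0% = enzyme with DMSO and 100% = wells lacking pPAFAH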
Target sequence (Q13093 whole entry, looked up): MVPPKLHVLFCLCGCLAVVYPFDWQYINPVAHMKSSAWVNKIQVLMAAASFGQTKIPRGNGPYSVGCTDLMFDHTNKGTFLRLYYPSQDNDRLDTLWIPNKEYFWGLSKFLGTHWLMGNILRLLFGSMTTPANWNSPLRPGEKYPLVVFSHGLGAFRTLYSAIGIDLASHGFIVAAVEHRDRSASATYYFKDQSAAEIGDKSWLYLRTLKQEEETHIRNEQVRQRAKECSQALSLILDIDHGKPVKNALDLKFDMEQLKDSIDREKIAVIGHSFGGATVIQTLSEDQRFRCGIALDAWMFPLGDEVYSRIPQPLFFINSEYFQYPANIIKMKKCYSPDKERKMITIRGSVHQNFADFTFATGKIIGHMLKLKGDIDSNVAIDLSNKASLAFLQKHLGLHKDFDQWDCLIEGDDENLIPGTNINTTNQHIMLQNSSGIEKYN
PAFAH1B3 inh = PAFAH1B3 enzyme inhibitors, primary screen, biochemical, fluorescence polarization, human; recombinant PAFAH1B3, FP-rhodamine probe; inhibition, % at 3.39 µM; AID 492972, 2010; Platelet-activating factor acetylhydrolase IB subunit alpha1 (Homo sapiens), Q15102; 340,000 compounds, 0.28% hits;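 active = inhibition above the screen-wide average of all tested compounds plus 3 SD, cut at about 25% in these data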;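 also: 0% = enzyme with DMSO only and 100% = wells lacking PAFAH1B3 protein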
An asterisk follows results filed as active; x = no result given.

SMILES | PKA-R1A activ | PAFAH1B2 inh | PKA-R2B activ | PAFAH2 inh | pPAFAH inh | PAFAH1B3 inh
COc1ccc(Nc2nc(N3CCN(S(=O)(=O)N(C)C)CC3)nc3ccccc23)cc1 | 2 | 5 | -6 | -10 | 2 | 9
Oc1ccc2ccccc2c1N=Nc1ccc(F)cc1 | -4 | -42 | -7 | -113 | -6 | -43
N#Cc1c(-c2ccccc2)nc(SCC(=O)Nc2ccccc2F)[nH]c1=O | -1 | 4 | -2 | -7 | -4 | 11
Cc1ccc(NS(=O)(=O)c2ccc(C(=O)NCc3cccnc3)cc2)cc1 | -7 | -3 | 4 | 2 | 27* | -2
CC1CCN(S(=O)(=O)c2ccc(N/N=C(/C#N)C(N)=O)cc2)CC1 | 7 | 40* | -8 | 8 | 3 | 3
C=CCN1C(=O)/C(=C2/Sc3ccccc3N2CC)SC1=S | -9 | 3 | -5 | 1 | 11 | 1
C[C@@H]1CN([C@H](C)CO)C(=O)c2cc(NS(=O)(=O)c3ccc(F)cc3)ccc2O[C@@H]1CN(C)Cc1ccc(Cl)c(Cl)c1 | -10 | 25* | 3 | 10 | 29* | 7
O=C(Nc1ccc(Cl)cc1)C1(S(=O)(=O)c2ccccc2)CC1 | -5 | 5 | 3 | 1 | 1 | 5
O=C(CN(Cc1ccco1)C(=O)CNS(=O)(=O)c1ccc(F)cc1)NCc1ccc(F)cc1 | -3 | 7 | 1 | 8 | 3 | 1
O=C(NCCC1=CCCCC1)C1CCCN(S(=O)(=O)c2cnc[nH]2)C1 (stereo not drawn) | 7 | 26* | 5 | 1 | 6 | 0
O=C(CN(C(=O)c1csnn1)c1cccc(C(F)(F)F)c1)NCCc1ccccc1 | -4 | 4 | 7 | 8 | 6 | 3
O=C(NCCS(=O)(=O)c1ccc(Br)cc1)c1ccccc1 | 1 | 6 | -5 | -9 | 3 | 7
Cc1ccc(/C=C/C(=O)Nc2cc(S(N)(=O)=O)ccc2O)cc1 | -2 | 12 | 11 | 24 | 2 | 9
Cc1ccc(S(=O)(=O)Nc2ccc(NC(=O)CN3CCCCC3)c(Cl)c2)cc1 | 0 | 8 | -4 | 3 | 26* | 10
O=C(Nc1nnc(-c2ccc3c(c2)CCCC3)o1)C1COc2ccccc2O1 (stereo not drawn) | -4 | 0 | 8 | 3 | 31* | 7
Cc1ccccc1NC(=O)COC(=O)c1ccc(S(=O)(=O)N2CCCC2)cc1 | 6 | 3 | -6 | 10 | -1 | -2
Cc1ccc(S(=O)(=O)Oc2ccc(C3C4=C(CCCC4=O)N(CCC(=O)O)C4=C3C(=O)CCC4)cc2Cl)cc1 | -9 | 39* | 3 | 6 | 2 | 3
COc1cccc(Nc2ccc(C(=O)O)cc2N)c1 | -6 | 3 | 11 | -2 | 25* | 6
C=C[C@]1(C)C=C2CC[C@H]3[C@@](C)(CCC[C@@]3(C)C(=O)O)[C@@H]2CC1 | 8 | 48* | -9 | 9 | 4 | 0
O=C1CC(SCc2nc3ccccc3[nH]2)C(=O)N1c1ccc(F)c(Cl)c1 (stereo not drawn) | 3 | 29* | 2 | 2 | 2 | 5
Cc1cc(=O)n2nc(N3CCCC(C(=O)NCCCN4C(C)CCCC4C)C3)sc2n1 (stereo not drawn) | 1 | x | 8 | x | x | x
COC(=O)c1ccccc1NCc1cc(=O)oc2cc(O)c(O)cc12 | -9 | 44* | 6 | 31* | 82* | 17
COc1ccc(C)cc1NC(=O)CN1CCN(S(=O)(=O)c2ccc(Br)cc2)CC1 | -2 | 28* | 8 | 2 | -4 | -3
O=C(Cc1ccc(Cl)cc1)NCCc1ccc(F)cc1 | x | x | x | x | -6 | x
CCCn1c(=O)c(C(=O)Nc2ccccc2N)c(O)c2ccccc21 | 7 | x | 3 | x | x | x
SMILES | PKA-R1A activ | PAFAH1B2 inh | PKA-R2B activ | PAFAH2 inh | pPAFAH inh | PAFAH1B3 inh
C[C@H](CO)N1C[C@H](C)[C@@H](CN(C)S(=O)(=O)c2ccc(F)cc2)Oc2c(NC(=O)Nc3ccc(C(F)(F)F)cc3)cccc2C1=O | -14 | 24* | -10 | -30 | 7 | -24
O=C(CSCc1ccc(Br)cc1)N1CCCC1 | 2 | 29* | 4 | 8 | 6 | 7
CCOCCSc1nc2c(c(-c3cccs3)c1C#N)CC/C2=C/c1cccs1 | 1 | 2 | 2 | 1 | 27* | 4
O=C(N/C(=C\c1ccco1)C(=O)N1CCCC1CO)c1ccccc1 (stereo not drawn) | 0 | 2 | -2 | 2 | 2 | 9
O=C(Nc1cccc2ccccc12)c1ccc([N+](=O)[O-])o1 | -14 | -5 | -1 | 4 | 5 | 5
CC1=C(Nc2ccc(C(=O)O)cc2)C(=O)c2ccccc2C1=O | -7 | 6 | -5 | 1 | 2 | 13
CC1=C(C(=O)N(C)C)CC(CC(=O)NCCCCc2ccccc2)C(=O)N1Cc1ccc(F)cc1 (stereo not drawn) | 1 | x | 8 | x | x | x
COc1ccc(C(=O)OCC(=O)c2ccc(C3CCCCC3)cc2)cc1 | 4 | 3 | -4 | 2 | 1 | 1
CC1SC2(NC1=O)C1CC3CC(C1)CC2C3 (stereo not drawn) | -13 | 28* | -8 | 1 | 1 | 0
Cc1ccc(S(=O)(=O)N2[C@@H](c3ccc(C(C)C)cc3)C(C(=O)O)=C[C@H]2C(C)(C)C)cc1 | 2 | 28* | -5 | 5 | 13 | -3
O=C(CN1CCN(S(=O)(=O)c2ccc(Cl)cc2)CC1)Nc1ccc(F)cc1F | -2 | 28* | 11 | -2 | 1 | 6
NC(=S)Cc1nc(-c2ccc(Cl)cc2)cs1 | -5 | 6 | 13 | -1 | 25* | 4
Cc1cccc(N2CCN(C(=O)c3ccccc3NC(=O)C3=CSCCO3)CC2C)c1 (stereo not drawn) | -8 | 1 | -5 | -2 | 3 | 5
NS(=O)(=O)c1ccc(Nc2nc(-c3ccc(F)cc3)cs2)cc1 | x | x | x | x | 14 | x
CN(C(=O)COC(=O)c1cncc(Br)c1)C1CCCCC1 | -7 | 6 | 1 | 9 | 2 | 2
Cc1nc(C)c(C(=O)OCC(=O)Nc2ccc(C)c(C)c2)s1 | 1 | x | -5 | x | x | x
COc1cc(/C=N/n2cnnc2)ccc1OCCOc1ccccc1 | -14 | 4 | -13 | -2 | 3 | 2
O=C(O)c1ccc(N/N=C/C2=C(N3CCOCC3)C(=C\c3ccccc3)/CC2)cc1 | -1 | 4 | -8 | 8 | 28* | 8

Screens as filed in PubChem.
